Laboratory results from PubChem BioAssay (NCATS).
Inconclusive results are not listed. A number with no mark means an inactive call. The source made the active and inactive calls. Calls come from the whole dose curve; as a rule, active = well fitted curve in the direction sought with a large enough effect; inconclusive = small, poorly fitted or top-dose-only effect, or another doubt; inactive = no such curve, though single readings can be large; an effect the other way counts as inactive or inconclusive.

Experiments:
[1] = qHTS of pediatric cancer cell lines to identify multiple opportunities for drug repurposing: Primary screen for SK-N-SH cells (AID 1347098); note: nearly all actives have a fitted effect of over 65% in size; note: potency is the fitted concentration of half-maximal effect
Summary of the method: (§1)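 Cells (500-1,000/well) rested 5 h, then received compounds for 48 h; metabolically active cells were measured by CellTiter-Glo luminescence. Final concentrations spanned up to 46 µM (MIPE, 11-point) or 0.59 nM-46 µM (NPC, 8-point) in primary screens, 11-point in follow-ups.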

[2] = qHTS of pediatric cancer cell lines to identify multiple opportunities for drug repurposing: Primary screen for NB1643 cells (AID 1347099); note: nearly all actives have a fitted effect of over 50% in size; note: potency is the fitted concentration of half-maximal effect
Summary of the method: (§2)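 Plated cells (500-1,000 per well, growth media) were allowed to settle for 5 hours, treated with compound dilutions for 48 hours, then lysed with CellTiter-Glo for 15 min at room temperature before luminescence reading.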

[3] = qHTS of pediatric cancer cell lines to identify multiple opportunities for drug repurposing: Primary screen for LAN-5 cells (AID 1347100); note: potency is the fitted concentration of half-maximal effect
Summary of the method: (§3)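 Cells (500-1,000/well) in growth media were settled 5 h at 37 degrees C, then given compounds for 48 h. Viability was read as CellTiter-Glo luminescence. Primary runs used MIPE at 11 points (0.78 nM-46 µM) and NPC at 8 points (0.59 nM-46 µM); follow-ups used 11 points.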

[4] = qHTS of pediatric cancer cell lines to identify multiple opportunities for drug repurposing: Primary screen for BT-12 cells (AID 1347101); note: nearly all actives have a fitted effect of over 25% in size; note: potency is the fitted concentration of half-maximal effect
Summary of the method: as §1

[5] = qHTS of pediatric cancer cell lines to identify multiple opportunities for drug repurposing: Primary screen for OHS-50 cells (AID 1347103); note: nearly all actives have a fitted effect of over 40% in size; note: potency is the fitted concentration of half-maximal effect
Summary of the method: as §1

[6] = qHTS of pediatric cancer cell lines to identify multiple opportunities for drug repurposing: Primary screen for MG 63 (6-TG R) cells (AID 1347105); note: nearly all actives have a fitted effect of over 50% in size; note: potency is the fitted concentration of half-maximal effect
Summary of the method: as §2

[7] = qHTS of pediatric cancer cell lines to identify multiple opportunities for drug repurposing: Primary screen for Rh30 cells (AID 1347107); note: nearly all actives have a fitted effect of over 75% in size; note: potency is the fitted concentration of half-maximal effect
Summary of the method: as §3

[8] = qHTS of pediatric cancer cell lines to identify multiple opportunities for drug repurposing: Primary screen for Rh41 cells (AID 1347108); note: nearly all actives have a fitted effect of over 70% in size; note: potency is the fitted concentration of half-maximal effect
Summary of the method: as §2

[9] = qHTS of pediatric cancer cell lines to identify multiple opportunities for drug repurposing: Confirmatory screen for NB1643 cells (AID 1347109); note: potency is the fitted concentration of half-maximal effect; nearly all actives have a fitted effect of over 45% in size
Summary of the method: as §3

[10] = qHTS of pediatric cancer cell lines to identify multiple opportunities for drug repurposing: Confirmatory screen for A673 cells (AID 1347110);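 note: potency is the fitted concentration of half-maximal effect; cells exposed to compound for 48 h before the viability read; nearly all actives have a fitted effect of over 65% in size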
Summary of the method: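 Forty-eight-hour viability assay. Follow-up compounds ran at 11-point dilutions; positive control bortezomib at 2.3 uM final, neutral control DMSO.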

[11] = qHTS of pediatric cancer cell lines to identify multiple opportunities for drug repurposing: Confirmatory screen for SK-N-MC cells (AID 1347111);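 note: cells exposed to compound for 48 h before the readout; nearly all actives have a fitted effect of over 70% in size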; note: potency is the fitted concentration of half-maximal effect
Summary of the method: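 Metabolically active cells were quantified by ATP-dependent luminescence (CellTiter-Glo, 15 min at room temperature) following 48 h treatment. Cells had been plated at 500-1,000 per well and settled for 5 h beforehand.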

[12] = qHTS of pediatric cancer cell lines to identify multiple opportunities for drug repurposing: Confirmatory screen for BT-12 cells (AID 1347112); note: nearly all actives have a fitted effect of over 55% in size; note: potency is the fitted concentration of half-maximal effect
Summary of the method: as §3

[13] = qHTS of pediatric cancer cell lines to identify multiple opportunities for drug repurposing: Confirmatory screen for LAN-5 cells (AID 1347113); note: potency is the fitted concentration of half-maximal effect; nearly all actives have a fitted effect of over 65% in size
Summary of the method: as §3

[14] = qHTS of pediatric cancer cell lines to identify multiple opportunities for drug repurposing: Confirmatory screen for DAOY cells (AID 1347114); note: potency is the fitted concentration of half-maximal effect; nearly all actives have a fitted effect of over 65% in size
Summary of the method: (§4)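 Viability measured as metabolically active cells via CellTiter-Glo luminescence following 48 hours of compound exposure, 11-point dilutions in confirmatory testing. 500-1,000 cells/well plated 5 hours before dosing; controls were DMSO and 2.3 µM bortezomib.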

[15] = qHTS of pediatric cancer cell lines to identify multiple opportunities for drug repurposing: Confirmatory screen for NB-EBc1 cells (AID 1347115);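 note: cells exposed to compound for 48 h before the viability read; nearly all actives have a fitted effect of over 45% in size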; note: potency is the fitted concentration of half-maximal effect
Summary of the method: as §3

[16] = qHTS of pediatric cancer cell lines to identify multiple opportunities for drug repurposing: Confirmatory screen for SJ-GBM2 cells (AID 1347116); note: potency is the fitted concentration of half-maximal effect; nearly all actives have a fitted effect of over 60% in size
Summary of the method: as §4

[17] = qHTS of pediatric cancer cell lines to identify multiple opportunities for drug repurposing: Confirmatory screen for BT-37 cells (AID 1347117); note: potency is the fitted concentration of half-maximal effect; nearly all actives have a fitted effect of over 55% in size
Summary of the method: as §3

[18] = qHTS of pediatric cancer cell lines to identify multiple opportunities for drug repurposing: Primary screen for Rh18 cells (AID 1347102); note: nearly all actives have a fitted effect of over 65% in size; note: potency is the fitted concentration of half-maximal effect
Summary of the method: as §3

[19] = qHTS of pediatric cancer cell lines to identify multiple opportunities for drug repurposing: Primary screen for control Hh wild type fibroblast cells (AID 1347106);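 note: series mostly up to about 46 µM; a drop in luminescence marks cytotoxicity and a rise apparent proliferation; nearly all actives have a fitted effect of over 55% in size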
Summary of the method: as §3

[20] = qHTS of pediatric cancer cell lines to identify multiple opportunities for drug repurposing: Primary screen for RD cells (AID 1347104); note: nearly all actives have a fitted effect of over 55% in size; note: potency is the fitted concentration of half-maximal effect
Summary of the method: as §2

Row | SMILES | Potency [1] | Potency [2] | Potency [3] | Potency [4] | Potency [5] | Potency [6] | Potency [7] | Potency [8] | Potency [9] | Potency [10] | Potency [11] | Potency [12] | Potency [13] | Potency [14] | Potency [15] | Potency [16] | Potency [17] | Potency [18] | Potency [19] | Potency [20]
1 | CN1CCN(Cc2ccc(NC(=O)Nc3ccc(Oc4cc(NC(=O)C5CC5)ncn4)cc3)cc2C(F)(F)F)CC1 | 0.764 µM (active) | 0.526 µM (active) | 2.35 µM (active) | 0.485 µM (active) | 0.485 µM (active) | 1.87 µM (active) | 20.9 µM (active) | 0.469 µM (active) | 1.85 µM (active) | 0.131 µM (active) | 0.131 µM (active) | 0.465 µM (active) | 1.04 µM (active) | 0.522 µM (active) | 23.3 µM (active) | 1.65 µM (active) | 0.369 µM (active) | – | – | –
2 | CC(C)(C)OC(=O)Nc1ccc(-c2cc(C(=O)NCCCCCCC(=O)NO)no2)cc1 | 6.81 µM (active) | 1.18 µM (active) | 1.66 µM (active) | 17.2 µM (active) | 4.32 µM (active) | inactive | 7.43 µM (active) | 3.72 µM (active) | 1.17 µM (active) | 2.33 µM (active) | 0.0329 µM (active) | 18.5 µM (active) | – | – | – | 4.14 µM (active) | – | 2.35 µM (active) | – | –
3 | Nc1nc(-c2nn(Cc3ccccc3F)c3ncccc23)nc(N)c1N1CCOCC1 | inactive | inactive | inactive | inactive | – | inactive | inactive | inactive | – | – | – | – | – | – | – | – | – | inactive | inactive | –
4 | CN(C)CC=CC(=O)Nc1cc2c(Nc3ccc(F)c(Cl)c3)ncnc2cc1O[C@H]1CCOC1 | 24.1 µM (active) | 0.296 µM (active) | 7.43 µM (active) | 21.7 µM (active) | – | 14.8 µM (active) | 14.8 µM (active) | 7.43 µM (active) | – | – | – | – | – | – | – | – | – | 14.8 µM (active) | – | –
5 | CNC(=O)c1nn(C)c2c1C(C)(C)Cc1cnc(Nc3ccc(N4CCN(C)CC4)cc3)nc1-2 | 1.71 µM (active) | 0.743 µM (active) | 0.662 µM (active) | 6.85 µM (active) | – | – | inactive | 11.8 µM (active) | – | 0.928 µM (active) | 1.17 µM (active) | 9.27 µM (active) | 1.85 µM (active) | – | – | 0.657 µM (active) | 1.04 µM (active) | 3.32 µM (active) | inactive | –
6 | c1nc2nc(Nc3ccc(N4CCOCC4)cc3)nc(NC3CCCCC3)c2[nH]1 | 4.29 µM (active) | 1.66 µM (active) | 0.469 µM (active) | 21.7 µM (active) | – | 11.8 µM (active) | 11.8 µM (active) | 5.9 µM (active) | – | – | – | – | – | – | – | – | – | 9.35 µM (active) | – | 13.2 µM (active)
7 | O=C(Nc1cc(C(F)(F)F)cc(C(F)(F)F)c1)c1cc(Cl)ccc1O | 2.41 µM (active) | 0.372 µM (active) | 0.332 µM (active) | 1.72 µM (active) | – | 0.743 µM (active) | – | 2.35 µM (active) | 1.65 µM (active) | 3.29 µM (active) | 3.69 µM (active) | 3.69 µM (active) | 2.61 µM (active) | – | 2.93 µM (active) | – | 1.85 µM (active) | 4.18 µM (active) | inactive | 0.662 µM (active)
8 | Cc1cn(-c2cc(NC(=O)c3ccc(C)c(Nc4nccc(-c5cccnc5)n4)c3)cc(C(F)(F)F)c2)cn1 | inactive | inactive | inactive | inactive | inactive | – | inactive | inactive | 18.5 µM (active) | 20.8 µM (active) | inactive | inactive | 18.5 µM (active) | – | inactive | – | 16.5 µM (active) | inactive | inactive | –
9 | CN(C)c1nc(Cc2ccc(NC(=O)c3ccc4ccccc4c3)cc2)nc(Cl)c1CC(=O)O | inactive | inactive | inactive | inactive | inactive | inactive | inactive | inactive | – | – | – | – | – | – | – | – | – | – | inactive | inactive
10 | C[C@@H](Oc1cc(-n2cnc3ccc(CN4CCN(C)CC4)cc32)sc1C(N)=O)c1ccccc1C(F)(F)F | 0.108 µM (active) | 0.0235 µM (active) | 0.0332 µM (active) | 24.3 µM (active) | 0.0968 µM (active) | inactive | – | inactive | 42.7 µM (active) | 0.117 µM (active) | 0.0537 µM (active) | 47.9 µM (active) | 10.7 µM (active) | – | 0.24 µM (active) | 10.4 µM (active) | 0.24 µM (active) | 20.9 µM (active) | – | –
11 | CNc1nccc(-c2cccnc2Oc2cc(C(=O)Nc3cccc(C(F)(F)F)c3)ccc2C)n1 | 9.61 µM (active) | 11.8 µM (active) | 16.6 µM (active) | 19.3 µM (active) | – | 4.69 µM (active) | inactive | – | – | – | – | – | – | – | – | – | – | – | – | 8.33 µM (active)
12 | CN(C)CCCN=c1c2ccccc2n(C)c2[nH]c(=O)n(C)c(=O)c12 | 4.29 µM (active) | 3.32 µM (active) | 2.09 µM (active) | 7.69 µM (active) | – | – | – | 9.35 µM (active) | 23.3 µM (active) | – | – | 23.3 µM (active) | 23.3 µM (active) | – | – | – | 18.5 µM (active) | – | – | –
